ATXN2 expr inh = Primary qHTS for Inhibitors of ATXN expression | HEK-293 ATXN2-luciferase reporter, luminescence, 24 h | Potency, µM (highest dose often 57 µM), for inactives: top-dose activity change, negative = inhibition, actives largely listed as inhibitors | hit rate 0.72% among 360,000 | AID 1745845, 2022; also: potency is read from the fitted curve at half-maximal effect; % is scaled to controls: 0 for no effect and ±100 for the full control effect; nearly all actives have a fitted effect of over 55% in size
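ATXN2-luciferase reporter cells (luciferase flanked by upstream and downstream ATXN2 gene portions) were treated 24 h at 37 °C with compounds at up to 57 uM. SteadyGlo luminescence gave expression; GF-AFC fluorescence gave viability.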
D3 ag = qHTS of D3 Dopamine Receptor Agonist: qHTS | D(3) dopamine receptor (Homo sapiens), P35462 | hit rate 0.58% among 410,000 | max activation, % | D3R DiscoveRx beta-arrestin cells, luminescence, 90 min; in the data active = max activation above about 30%; also: 0% is about no effect
Target sequence (P35462 whole entry, looked up): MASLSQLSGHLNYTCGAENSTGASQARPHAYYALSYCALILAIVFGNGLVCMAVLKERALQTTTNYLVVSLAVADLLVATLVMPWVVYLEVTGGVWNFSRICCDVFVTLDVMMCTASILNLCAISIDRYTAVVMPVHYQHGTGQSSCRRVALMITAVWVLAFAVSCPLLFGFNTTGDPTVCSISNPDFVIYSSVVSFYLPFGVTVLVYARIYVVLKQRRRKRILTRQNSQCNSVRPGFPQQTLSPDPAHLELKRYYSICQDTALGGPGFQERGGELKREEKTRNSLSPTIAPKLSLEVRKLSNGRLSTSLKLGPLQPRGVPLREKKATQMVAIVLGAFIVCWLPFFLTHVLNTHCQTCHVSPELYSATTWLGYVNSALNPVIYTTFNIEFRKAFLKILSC
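Agonist-mode cell screen: cells plated at 1500/well and incubated overnight at 37 °C, then exposed to library compounds for 90 min at 37 °C. Detection reagent was added for 30–60 min at room temperature, and luminescence was read.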
Integrin act MD = qHTS for Activators of Integrin-Mediated Alleviation for Muscular Dystrophy; Potency, µM (doses to about 38.3 µM), for the others: at the highest dose activation, actives largely listed as activators; hit rate 0.064% among 350,000; alpha7betagal myoblasts, beta-gal FDG fluorescence, 48 h;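 also: potency is read from the fitted curve at half-maximal effect; 100% = response of the positive control SU9516; nearly all actives have a fitted effect of over 60% in size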
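Alpha7betagal+/- myoblasts (passage 13) were plated 16-24 hr, then exposed to compounds (1:260 dilution of DMSO stock) for 48 hours at 37C. After MPER lysis, β-galactosidase reporter activity was read as FDG fluorescence (ex 480/em 540) after 30 minutes.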
S2 tox = Viability Counterscreen for Primary qHTS for Inhibitors of ATXN expression. S2 cells (HEK-293 line with an ATXN2-luciferase reporter) viability, CellTiter-Fluor protease fluorescence, 24 h. Potency, µM (titrated, usually from 56.7 µM), usual class: cytotoxic. hit rate 0.49% among 400,000. AID 651635, 2014; also: potency is read from the fitted curve at half-maximal effect; nearly all actives have a fitted effect of over 40% in size
IL-1B inflam inh = qHTS for Inhibitors of Inflammasome Signaling: IL-1-beta AlphaLISA Primary Screen; THP-1 LPS/ATP IL-1B secretion, AlphaLISA, 16 h; stronger effect = lower value; activity change, % at 57.5 µM; hit rate 4.7% among 360,000; AID 743279, 2014; in the data active = activity change below about -50%; inconclusive = mostly about -30% to -49%; also: % is scaled to controls: 0 for no effect and ±100 for the full control effect
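THP-1 cells pretreated 1 hr with compounds (up to 57.5 uM final), then stimulated with LPS (250 ng/mL final) plus ATP (1.25 mM final); secreted IL-1B measured by AlphaLISA after 16 hr, decreased signal indicating inhibition.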
D3 antag = qHTS of D3 Dopamine Receptor Antagonist: qHTS. D(3) dopamine receptor (Homo sapiens), P35462. D3R cells, DiscoveRx beta-arrestin luminescence, antagonist mode; stronger effect = lower value. max response, negative = inhibition, %. hit rate 2.5% among 360,000; in the data active = max response below about -50%; inconclusive = no clear call, values can overlap the other calls; also: % is scaled to controls: 0 for no effect and ±100 for the full control effect
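Cells plated overnight at 1500 cells/well, then exposed to library compounds with dopamine controls for 90 minutes at 37 degrees C. DiscoveRx reagent added for 30–60 minutes at room temperature; luminescence read, quantitative HTS format.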
Numbers without * were called inactive. Hits are enriched below; roughly 7% of the tested compounds scored in any of these assays. Unless noted, calls follow the shape of the dose curve; as a rule, active = well fitted curve in the direction sought with a large enough effect; inconclusive = small, poorly fitted or top-dose-only effect, or another doubt; inactive = no such curve, though single readings can be large; an effect the other way counts as inactive or inconclusive.

Results for CN(Cc1ccccc1)C(=O)c1ncn(Cc2ccccc2)c1C(=O)N(C)Cc1ccccc1 ?
ATXN2 expr inh: -1%; D3 ag: 45*; Integrin act MD: 27%; S2 tox: inactive; IL-1B inflam inh: -3; D3 antag: 47

What do the screens show for `O=C(NC(c1ccccc1)c1cnccn1)C1CCN(CCCOc2ccccc2)CC1` (stereo not drawn)?
ATXN2 expr inh: 0%; D3 ag: -22; S2 tox: inactive; IL-1B inflam inh: -10; D3 antag: 1

Results for OC(COCc1ccc(Cl)cc1)CN1CCN(c2ccccn2)CC1 (stereo not drawn) ?
ATXN2 expr inh: -2%; D3 ag: 59*; Integrin act MD: -18%; S2 tox: inactive; IL-1B inflam inh: -7; D3 antag: 0

Results for O=c1c2ccccc2oc2ccc(NCCCN3CCOCC3)cc12 ?
ATXN2 expr inh: 1%; D3 ag: -26; Integrin act MD: -11%; S2 tox: inactive; IL-1B inflam inh: -53*; D3 antag: 0

What do the screens show for `Cc1cc(C)c(OCC(=O)Nc2cccc(NC(=O)c3ccco3)c2)c(Br)c1`?
ATXN2 expr inh: inconclusive; D3 ag: 34*; Integrin act MD: 10%; S2 tox: inconclusive; IL-1B inflam inh: -55*; D3 antag: 43

Results for Cc1ccccc1SCC(=O)N1CCN(c2ccc(C(F)(F)F)cn2)CC1 ?
ATXN2 expr inh: inconclusive; D3 ag: 4; Integrin act MD: 8%; S2 tox: inactive; IL-1B inflam inh: -92*; D3 antag: 13

Results for COc1ccccc1CNc1ccc(-c2nc(-c3ccco3)no2)cc1[N+](=O)[O-] ?
ATXN2 expr inh: 18%; D3 ag: 4; S2 tox: inactive

How did Cc1cc(C)c2sc(N(CCN(C)C)C(=O)c3ccc4ccccc4c3)nc2c1 do in these assays?
D3 ag: -13; Integrin act MD: 5%; S2 tox: inactive; IL-1B inflam inh: -11; D3 antag: inconclusive

What do the screens show for `c1ccc(CN2CCC(Nc3ncnc4sccc34)CC2)cc1`?
D3 ag: -19; Integrin act MD: 7%; S2 tox: inactive; IL-1B inflam inh: 0; D3 antag: inconclusive

Results for CCCOc1ccc(C(=O)N2CCCC2C(=O)O)cc1 (stereo not drawn) ?
ATXN2 expr inh: -10%; D3 ag: 1; Integrin act MD: 5%; S2 tox: inactive; IL-1B inflam inh: 0; D3 antag: -61*

Results for CCc1ccc(NC(=O)COc2ccc(/C=C(/C#N)c3nc4ccccc4[nH]3)cc2OC)cc1 ?
ATXN2 expr inh: 4.5µM*; D3 ag: 18; Integrin act MD: -5%; IL-1B inflam inh: 38; D3 antag: 4

What do the screens show for `CC1CCCCC1NC(=O)NC(=O)COC(=O)c1ccc(OC(F)F)cc1` (stereo not drawn)?
ATXN2 expr inh: -4%; D3 ag: -4; Integrin act MD: -28%; S2 tox: inactive; IL-1B inflam inh: 2; D3 antag: 3

What do the screens show for `CCCC1=NN(c2ccc([N+](=O)[O-])cc2)C(=O)/C1=C/N(C)C`?
ATXN2 expr inh: 26%; D3 ag: 5; Integrin act MD: 16%; S2 tox: inactive; IL-1B inflam inh: 17; D3 antag: -15

What do the screens show for `COc1cccc(NC(=O)CN(C)C(=O)CNC(=O)c2ccc(Oc3ccccc3)cc2)c1`?
ATXN2 expr inh: 25%; D3 ag: 4; Integrin act MD: 3%; S2 tox: inactive; IL-1B inflam inh: -96*; D3 antag: 0

Results for COC(=O)[C@@]1(Sc2ccc(OC)cc2)CC(=O)N[C@@H]1c1ccccc1 ?
ATXN2 expr inh: 6%; D3 ag: -11; S2 tox: inactive; IL-1B inflam inh: 43; D3 antag: 0

Results for CCOc1ccc(S(=O)(=O)NCc2ccccc2)cc1C(N)=O ?
ATXN2 expr inh: -1%; D3 ag: 11; Integrin act MD: -25%; S2 tox: inactive; IL-1B inflam inh: -8; D3 antag: 11

Results for O=S(=O)(c1cccc(NC(=S)N2CCN(c3ccccc3F)CC2)c1)C(F)F ?
D3 ag: 0; Integrin act MD: 18%; S2 tox: inactive; IL-1B inflam inh: 2; D3 antag: 0

What do the screens show for `COc1cccc(C2CC(c3ccc(C(C)C)cc3)n3nc(N)nc3N2)c1` (stereo not drawn)?
ATXN2 expr inh: -5%; D3 ag: 5; Integrin act MD: -10%; S2 tox: inactive; IL-1B inflam inh: 7; D3 antag: 17

What do the screens show for `Cc1noc(/C=C/c2cccs2)c1S(=O)(=O)N1CCC(C(=O)NCCCN2CCCC(C)C2)CC1` (stereo not drawn)?
ATXN2 expr inh: 6%; D3 ag: -6; Integrin act MD: -55%; S2 tox: inconclusive; IL-1B inflam inh: -51*; D3 antag: 0

What do the screens show for `CCCNC(=O)C(Cc1ccccc1)NC(=O)c1ccc(C(F)(F)F)cc1` (stereo not drawn)?
ATXN2 expr inh: 7%; D3 ag: 5; Integrin act MD: -5%; S2 tox: inactive; IL-1B inflam inh: -17; D3 antag: 8

Results for CCc1ccccc1OCC(=O)Nc1ccc(F)c(S(=O)(=O)N2CCOCC2)c1 ?
ATXN2 expr inh: -1%; D3 ag: 7; Integrin act MD: -18%; S2 tox: inactive; IL-1B inflam inh: -28; D3 antag: 8

How did COC1OCC(O)C(OC(=O)c2ccccc2)C1OC(=O)c1ccccc1 (stereo not drawn) do in these assays?
ATXN2 expr inh: -8%; D3 ag: 9; Integrin act MD: 9%; S2 tox: inactive; IL-1B inflam inh: -2; D3 antag: 8

Results for COc1ccc(Cc2nc3ccc(C(=O)N(C)C(C)c4nccs4)cc3o2)cc1 (stereo not drawn) ?
ATXN2 expr inh: -6%; D3 ag: -15; Integrin act MD: -21%; S2 tox: inactive; IL-1B inflam inh: 37; D3 antag: -13

How did Cc1cc(C)nc(N/N=C/c2ccccc2OCc2cccc(Br)c2)n1 do in these assays?
ATXN2 expr inh: -8%; D3 ag: 10; Integrin act MD: 17%; S2 tox: inactive; IL-1B inflam inh: -62*; D3 antag: 89

Results for CN(C)c1ccc(C(=O)/C=C/c2ccccc2)cc1 ?
ATXN2 expr inh: 0%; D3 ag: -4; Integrin act MD: -54%; S2 tox: inactive; IL-1B inflam inh: -102*; D3 antag: 6

Results for OCCOCCn1c(C2CCCN2c2nc(-c3ccc(F)cc3)cs2)nc2cc(C(F)(F)F)ccc21 (stereo not drawn) ?
ATXN2 expr inh: inconclusive; D3 ag: -6; Integrin act MD: 3%; S2 tox: inconclusive; IL-1B inflam inh: -12; D3 antag: -25

Screening results deposited in PubChem by National Center for Advancing Translational Sciences (NCATS).
